In PubChem BioAssay (NCATS):
Values joined by “and” are separate entries in the source; they are usually repeats but may differ in a detail not shown here. Equal values may be shown once. Inconclusive results are not listed. A call without a number means that no potency is given here. Active and inactive are the calls of the source. Calls come from the whole dose curve; as a rule, active = well fitted inhibition curve with a large enough effect; inconclusive = small, poorly fitted or top-dose-only effect; inactive = flat fitted curve, though single readings scatter.

Target: Voltage-gated inwardly rectifying potassium channel KCNH2 (Homo sapiens) (UniProt Q12809)
Experiment: qHTS Assay for Small Molecule Inhibitors of the Human hERG Channel Activity (AID 588834);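 note: lower thallium flux fluorescence means stronger hERG block; nearly all actives have a fitted effect of over 50% in size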
Details: U2OS BacMam hERG, FluxOR thallium flux fluorescence; series mostly up to 46.1 µM
Text: NIH Chemical Genomics Center [NCGC]
National Institutes of Environmental Health Sciences [NIEHS]
National Toxicology Program [NTP]
We have developed a 1536-well cell-based assay for quantitative high throughput screening (qHTS) to determine in vitro hERG channel blockage as a measure of cardio toxicity with small molecules. This particular assay uses the U2OS cell line which is derived from human osteosarcoma.
NCGC Assay Protocol Summary:
HERG assay (FluxORTM thallium flux assay) was initially developed by Invitrogen/Molecular Probes, and then miniaturized into 1536-well plate in a homogeneous format by NCGC. This assay measures the activity of potassium channel using thallium dye (FluxOR) flux as surrogate measurement for potassium into the cells with a FDSS-7000 kinetic plate reader (Hamamatsu Corp., Hamamatsu City, Japan). The hERG ion channel is transduced into mammalian cells (U2OS) using a baculovirus (Bacmam) construct harboring the hERG K+ ion channel. So far we screened LOPAC1280 library (Sigma), the NTP collection of 1408 compounds, and the NCGC Pharmaceutical Collection (NPC), in which many well defined HERG blockers are present. The rank order potencies of many of these compounds are similar to that of other HERG assays (membrane potential, Rb+ flux, patch clamp, etc). This quick and homogeneous assay is also found to be sensitive, specific, and robust.
Using the FluxORTM thallium flux assay, the activity of potassium channel using thallium dye (FluxOR) flux as surrogate measurement for potassium into the cells was measured in the U2OS cell line transduced with hERG K+ ion channel using a baculovirus (Bacmam) using Opti-MEM medium (Invitrogen) containing 2% fetal calf serum (FCS, HyCone) following loading buffer addition, compound treatment for around 10 minutes and finally adding stimulation buffer. The assay was performed in black clear Kalypsys 1536-well plates. In the screen, Astemizole was used as positive controls. Library compounds were measured for their ability to cause hERG channel blockage in the cell line, as reflected by a decrease in fluorescence intensity, in a concentration-dependent manner. […] AC50 values were determined from concentration-response data modeled with the standard Hill equation.
qHTS protocol for hERG-U2OS cellular assay
[Step] [Parameter] [Value] [Description]
1. Day 1: Replace medium in 70-80% confluent T225 flask with 2.5 mL of hERG-BacMam virus plus 12.5 mL of phosphate buffered saline (PBS) (corresponding roughly to a multiplicity of infection ratio of 100 virus particles/cell)
2. Incubation: 4 hrs @ room Temperature in Dark
3. Reagent; Remove virus; wash once with 25 ml DPBS
4. Reagent; 35 ml culture medium
5. Incubation; 37 °C overnight
6. Day2: Reagent; 3 uL; 2000 U2OS cells/well
7. Time; 4 hr; 37 °C incubation
8. Loading buffer; 1 uL; 0.7X;
9. Incubation: 1hr @ RT in Dark.
12. Time; 10min; 37 °C incubation
13. Read fluorescence Intensity on FDSS for 10 Sec with 1 sec interval
14. Reagent; 1 uL; stimulation buffer
15. Read fluorescence Intensity on FDSS for 2 min with 1 sec interval
16. Detection; Fluorescence Intensity; FDSS
Potency is the fitted concentration of half-maximal effect.

Sequence of Voltage-gated inwardly rectifying potassium channel KCNH2 (Homo sapiens) (Q12809 whole entry, looked up): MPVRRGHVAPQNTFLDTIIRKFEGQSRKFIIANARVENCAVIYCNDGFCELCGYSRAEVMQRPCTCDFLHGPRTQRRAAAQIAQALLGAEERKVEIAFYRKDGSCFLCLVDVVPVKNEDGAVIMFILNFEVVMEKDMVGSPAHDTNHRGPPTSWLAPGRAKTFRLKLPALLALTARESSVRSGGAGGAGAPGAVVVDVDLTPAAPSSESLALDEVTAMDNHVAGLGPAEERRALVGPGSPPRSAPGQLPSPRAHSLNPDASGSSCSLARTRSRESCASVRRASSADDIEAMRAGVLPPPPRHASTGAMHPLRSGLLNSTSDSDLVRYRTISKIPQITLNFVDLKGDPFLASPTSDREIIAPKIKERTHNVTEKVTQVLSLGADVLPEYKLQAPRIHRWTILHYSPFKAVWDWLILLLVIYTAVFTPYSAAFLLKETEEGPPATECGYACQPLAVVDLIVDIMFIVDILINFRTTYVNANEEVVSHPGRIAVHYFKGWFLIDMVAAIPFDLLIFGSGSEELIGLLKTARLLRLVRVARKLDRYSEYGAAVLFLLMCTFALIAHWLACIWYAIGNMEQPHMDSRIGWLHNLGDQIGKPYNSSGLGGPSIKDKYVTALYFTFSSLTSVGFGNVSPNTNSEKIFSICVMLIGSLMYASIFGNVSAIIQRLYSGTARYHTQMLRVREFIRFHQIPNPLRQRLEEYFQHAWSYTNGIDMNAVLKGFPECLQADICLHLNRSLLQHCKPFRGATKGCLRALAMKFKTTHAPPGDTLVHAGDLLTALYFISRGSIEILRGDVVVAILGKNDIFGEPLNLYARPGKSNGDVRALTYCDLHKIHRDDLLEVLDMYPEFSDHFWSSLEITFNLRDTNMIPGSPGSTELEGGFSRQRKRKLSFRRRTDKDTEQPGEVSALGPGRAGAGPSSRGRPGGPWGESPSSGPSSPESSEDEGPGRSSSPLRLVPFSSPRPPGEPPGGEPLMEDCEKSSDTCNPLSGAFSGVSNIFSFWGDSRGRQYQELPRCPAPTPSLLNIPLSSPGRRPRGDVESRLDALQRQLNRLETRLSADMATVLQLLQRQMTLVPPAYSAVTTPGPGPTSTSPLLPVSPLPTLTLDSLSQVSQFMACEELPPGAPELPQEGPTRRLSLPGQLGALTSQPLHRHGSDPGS

Q: With `CN1CCCC(CN2c3ccccc3Sc3ccccc32)C1` (stereo not given) as the compound, how does the Potency read?
A: Its Potency is 12.6 µM (active).

Q: For `CCCCC/C=C\CCC(=O)N[C@H]1[C@H](Oc2c3cc4cc2Oc2ccc(cc2Cl)[C@@H](O[C@@H]2O[C@H](CO)[C@@H](O)[C@H](O)[C@H]2NC(C)=O)[C@@H]2NC(=O)[C@H](NC(=O)[C@@H]4NC(=O)[C@H]4NC(=O)[C@@H](Cc5ccc(c(Cl)c5)O3)NC(=O)[C@H](N)c3ccc(O)c(c3)Oc3cc(O)cc4c3)c3ccc(O)c(c3)-c3c(O[C@H]4O[C@H](CO)[C@@H](O)[C@H](O)[C@@H]4O)cc(O)cc3[C@@H](C(=O)O)NC2=O)O[C@H](CO)[C@@H](O)[C@@H]1O`, which Potency is on record?
A: Its Potency is “inactive”.

Q: `Cc1cc(=O)c(C(=O)N[C@@H](C(=O)N[C@@H]2C(=O)N3C(C(=O)O)=C(CSc4nnnn4C)CS[C@H]23)c2ccc(O)cc2)c[nH]1` was tested. Which Potency did it give?
A: The Potency was “inactive”.

Q: For `CCC(O)c1ccccc1` (stereo not given), which Potency is on record?
A: Its Potency is “inactive”.

Q: For `CCCCCc1ccc(C)cc1O`, which Potency is on record?
A: Its Potency is “inactive”.

Q: `O=C(O)CN(CC(=O)O)CC1=CC2C(=CC1=O)Oc1cc(O)c(CN(CC(=O)O)CC(=O)O)cc1C21OC(=O)c2ccccc21` (stereo not given) was tested. Which Potency did it give?
A: Its Potency is 0.891 µM (active).

Q: For `Cc1c(C)c2c(c(C)c1OC(=O)CCC(=O)O)CC[C@@](C)(CCC[C@H](C)CCC[C@H](C)CCCC(C)C)O2`, which Potency is on record?
A: The Potency was “inactive”.

Q: How did the Potency turn out when `[O]=[Bi][O][Bi]=[O]` was run?
A: Its Potency is “inactive”.

Q: Which Potency does the source give for `CN[C@@H]1[C@H](O[C@H]2[C@H](O[C@H]3[C@H](O)[C@@H](O)[C@H](N=C(N)N)[C@@H](O)[C@@H]3N=C(N)N)O[C@@H](C)[C@]2(O)C=O)O[C@@H](CO)[C@H](O)[C@H]1O` here?
A: The Potency was “inactive”.

Q: For `C=CC1=C(C(=O)O)N2C(=O)[C@@H](NC(=O)/C(=N/OCC(=O)O)c3csc(N)n3)[C@H]2SC1` (stereo in doubt), which Potency is on record?
A: The Potency was “inactive”.

Q: `CCCCC` was tested. Which Potency did it give?
A: The Potency was “inactive”.

Q: How did the Potency turn out when `Cc1ccc(S(=O)(=O)O)cc1C` was run?
A: The Potency was “inactive”.

Q: `O=C(O)Cc1cc(I)c(Oc2ccc(O)c(I)c2)c(I)c1` was tested. Which Potency did it give?
A: The Potency was “inactive”.

Q: For `NC(N)=NCC1COc2ccccc2O1` (stereo not given), which Potency is on record?
A: The Potency was “inactive”.

Q: With `O=C1c2ccccc2CN2C(=O)c3ccccc3CN12` as the compound, how does the Potency read?
A: Its Potency is “inactive”.

Q: With `OB(O)O` as the compound, how does the Potency read?
A: The Potency was “inactive”.

Q: `CCC(C)[C@@H](N)C(=O)O` (stereo not given in full) was tested. Which Potency did it give?
A: The Potency was “inactive”.

Q: For `Nc1ncnc2c1ncn2[C@H]1CC[C@@H](CO)O1`, which Potency is on record?
A: Its Potency is “inactive”.

Q: How did the Potency turn out when `C=C1C(CCl)(CCl)C2(Cl)C(Cl)C(Cl)C1(Cl)C2(Cl)Cl` (stereo not given) was run?
A: The Potency was 28.2 µM (active) and 15.8 µM (active).

Q: With `CN1c2c(nc(N)[nH]c2=O)NCC1CNc1ccc(C(=O)NC(CCC(=O)O)C(=O)O)cc1` (stereo not given) as the compound, how does the Potency read?
A: Its Potency is “inactive”.

Q: With `C=CCCCCCCCCC(=O)OC` as the compound, how does the Potency read?
A: The Potency was “inactive”.

Q: Which Potency does the source give for `COc1ccc(/C=N/NC(=O)c2ccncc2)c(C(=O)O)c1OC` here?
A: The Potency was “inactive”.

Q: `CO/N=C(\C(=O)N[C@@H]1C(=O)N2C(C(=O)O)=C(CSc3nnnn3C)CS[C@H]12)c1csc(N)n1` was tested. Which Potency did it give?
A: Its Potency is “inactive”.

Q: With `CN1CCc2c(c3ccccc3n2Cc2ccccc2)C1` as the compound, how does the Potency read?
A: The Potency was 5.01 µM (active).

Q: With `Cc1ccc(C(C)(C)c2ccc(C)cc2)cc1` as the compound, how does the Potency read?
A: The Potency was “inactive”.

Q: Which Potency does the source give for `Cc1cccc(C)c1NC(=O)C1CCCCN1C` (stereo not given) here?
A: The Potency was “inactive”.

Q: With `C[Si](C)(C)O[Si](C)(C)C` as the compound, how does the Potency read?
A: Its Potency is “inactive”.

Q: How did the Potency turn out when `CN1C(C(=O)Nc2ccccn2)C(=O)c2sc(Cl)cc2S1(=O)=O` (stereo not given) was run?
A: The Potency was “inactive”.

Q: How did the Potency turn out when `CCCCCCCCCCCCCCCCCC(=O)OCC(C)O` (stereo not given) was run?
A: The Potency was “inactive”.

Q: `CC(C)(C)c1ccc(CN2CCN(C(c3ccccc3)c3ccc(Cl)cc3)CC2)cc1` (stereo not given) was tested. Which Potency did it give?
A: The Potency was 2.82 µM (active).

Q: For `CC(C)Cc1ccc([C@@H](C)C(=O)NS(C)(=O)=O)cc1`, which Potency is on record?
A: The Potency was “inactive”.

Q: With `N[C@@H](Cc1cc(I)c(Oc2ccc(O)c(I)c2)c(I)c1)C(=O)O` as the compound, how does the Potency read?
A: The Potency was “inactive”.

Q: Which Potency does the source give for `CNC(=O)C[C@@H](N)C(=O)N[C@@H](C(=O)N[C@@H]1C(=O)N2[C@@H]1SC(C)(C)[C@@H]2C(=O)O)c1ccc(O)cc1` here?
A: The Potency was “inactive”.

Q: With `CO/N=C(\C(=O)N[C@@H]1C(=O)N2C(C(=O)[O-])=C(C[n+]3ccc(N)n3CCO)CS[C@H]12)c1csc(N)n1` as the compound, how does the Potency read?
A: The Potency was “inactive”.

Q: For `C[C@@H](O)[C@H]1C(=O)N2C(C(=O)[O-])=C(SC3Cn4cnc[n+]4C3)[C@H](C)[C@H]12` (stereo not given in full), which Potency is on record?
A: The Potency was “inactive”.

Q: Which Potency does the source give for `CC/C=C\C/C=C\C/C=C\C/C=C\C/C=C\C/C=C\CCC(=O)O` here?
A: The Potency was “inactive”.

Q: How did the Potency turn out when `CN[C@@H]1[C@@H](O)[C@@H](O[C@@H]2[C@@H](O)[C@H](O[C@H]3O[C@H](CN)[C@@H](O)[C@H](O)[C@H]3O)[C@@H](N)C[C@H]2NC(=O)C(O)CN)OC[C@]1(C)O` (stereo not given in full) was run?
A: The Potency was “inactive”.

Q: For `Cc1cc(C)c(NC(=O)C[C@H](CC(=O)O)c2cccc3ccccc23)c(C(=O)N2CCC3(CCCC3)CC2)c1`, which Potency is on record?
A: Its Potency is “inactive”.

Q: `O=C1c2ccccc2C(=O)C1c1ccc(F)cc1` was tested. Which Potency did it give?
A: The Potency was “inactive”.

Q: With `FC(F)(F)COCC(F)(F)F` as the compound, how does the Potency read?
A: Its Potency is “inactive”.
